Consider 16 compounds from PubChem BioAssay (NCATS).

Records with an inconclusive call do not appear. The source made the active and inactive calls. Unless noted, calls come from the whole dose curve; as a rule, active = well fitted curve in the direction sought with a large enough effect; inconclusive = small, poorly fitted or top-dose-only effect, or another doubt; inactive = no such curve, though single readings can be large; an effect the other way counts as inactive or inconclusive.

The target of test [1] is Calcium and integrin-binding protein 1 (Homo sapiens) (UniProt Q99828). Kind of test: Primary qHTS for Identification of Calcium Integrin Binding Protein 1 (CIB1) Competitor (AID 1508620).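 Note: GST tagged CIB1 binding a fluorescein labelled alphaIIb integrin peptide tracer; top concentration of the series differs between compounds; % is set by controls: 0 for no effect and ±100 for the full control effect.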 In outline:
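Fluorescence polarization competition: CIB1-GST (1 uM final) preincubated with compound 15 min at room temperature, then FITC-labeled alphaIIb peptide (100 nM final) added for another 15 min. Polarization read at Ex 480/Em 540.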
On the technique in general: qHTS replaces the single test concentration by a dilution series.

The target of test [2] is Catechol O-methyltransferase (Homo sapiens) (UniProt P21964). Put plainly: Confirmatory Screen for Target Class Profiling of Small Molecule Inhibitors of Methyltransferases (AID 1745852; calls by dose curve; note: potency is the fitted concentration of half-maximal effect; for activity change, negative = inhibition: % is set by controls: 0 for no effect and ±100 for the full control effect). Conditions: MTase-Glo luminescence, SAH detection, recombinant enzyme; measured here: COMT max response; stronger effect = lower value.
Test [3] has as its target Guanidinoacetate N-methyltransferase (Homo sapiens) (UniProt Q14353). The test is described as above. Conditions: MTase-Glo luminescence, SAH detection, recombinant enzyme; activity change, negative = inhibition: at 57.3 µM (top of the series) unless noted.
The target of test [4] is Nicotinamide N-methyltransferase (Homo sapiens) (UniProt P40261). The description is as above. Conditions: MTase-Glo luminescence, SAH detection, recombinant enzyme; measured here: NNMT max response; stronger effect = lower value.
Test [5] has as its target Phenylethanolamine N-methyltransferase (Homo sapiens) (UniProt P11086). The description is as above. Conditions: MTase-Glo luminescence, SAH detection, recombinant enzyme; measured here: PNMT max response; stronger effect = lower value.
The target in test [6] is Cytochrome P450 2D6 (Homo sapiens) (UniProt P10635). Kind of test: Cytochrome P450 family 2 subfamily D member 6 (CYP2D6) small molecule antagonists: luciferase biochemical (cell-free) qHTS assay (AID 1645840; active = well fitted curve in the direction sought with a large enough effect in the repeat runs; an effect the other way counts as inactive or inconclusive; note: nearly all actives have a fitted effect of over 55% in size; note: potency is the fitted concentration of half-maximal effect; for activity change, negative = inhibition: % is set by controls: 0 for no effect and ±100 for the full control effect). In outline: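 P450-Glo CYP2D6 system: proluciferin substrate converted by enzyme to luciferin, read by luminescence proportional to activity. Enzyme-substrate mix with compound 10 min at room temperature, then NADPH regeneration 1 h before detection reagent.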

In test [7] the target is Rap guanine nucleotide exchange factor 3 (Homo sapiens) (UniProt O95398). Put plainly: Confirmatory qHTS for antagonist of cAMP-regulated guanine nucleotide exchange factor 3 (EPAC1) (AID 1645880). Note: potency is the fitted concentration of half-maximal effect; nearly all actives have a fitted effect of over 55% in size. Conditions: EPAC1 Rap1B-BODIPY-GDP exchange, fluorescence. In outline:
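Released BODIPY-GDP fluoresces less than Rap1-bound BODIPY-GDP; the signal is followed at 480/540 nm at 5-min intervals over 30 min, after 5 min at room temperature. Reactions contain 100 nM EPAC1, 250 nM RAP1B-BODIPY-GDP and 50 uM GDP; results are normalized to ATA and DMSO.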

The target is the same in test [8]. Kind of test: Confirmatory qHTS for agonist of cAMP-regulated guanine nucleotide exchange factor 3 (EPAC1) (AID 1645881).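 Note: EPAC1 catalysed release of BODIPY-GDP from Rap1B seen as fluorescence loss; 100% = effect of cAMP agonist control; nearly all actives have a fitted effect of over 75% in size.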
Test [9] addresses Rap guanine nucleotide exchange factor 4 (Homo sapiens) (UniProt Q8WZA2). Put plainly: Confirmatory qHTS for agonist of cAMP-regulated guanine nucleotide exchange factor 4 (EPAC2) (AID 1645884).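 Note: nucleotide exchange releases bodipy-GDP from Rap1 and this lowers its fluorescence; % is set by controls: 0 for no effect and ±100 for the full control effect; nearly all actives have a fitted effect of over 65% in size.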
Test [10] shares this target. Kind of test: Confirmatory qHTS for antagonist of cAMP-regulated guanine nucleotide exchange factor 4 (EPAC2) (AID 1645885). Note: % is set by controls: 0 for no effect and ±100 for the full control effect; nearly all actives have a fitted effect of over 25% in size. Conditions: outcome: dose series up to 114 µM.
The target in test [11] is Rap guanine nucleotide exchange factor 3 (Homo sapiens) (UniProt O95398). Kind of test: Counterscreen qHTS for antagonist of cAMP-regulated guanine nucleotide exchange factor 3 (EPAC1) (AID 1645888). Note: % of control where 0% means no effect. In outline: (§1)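 Measured: fluorescence of BODIPY-GDP bound to Rap1B, which falls as exchange proceeds. Conditions include 50 uM competing GDP, 5 and 30 min reads, and a later cAMP challenge for antagonist detection.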
Background: The purpose of a counterscreen is to sort out artefacts and off-target activity.

Test [12] shares this target. Put plainly: Counterscreen qHTS for agonist of cAMP-regulated guanine nucleotide exchange factor 3 (EPAC1) (AID 1645889). Note: % of control where 0% means no effect; nearly all actives have a fitted effect of over 40% in size. In outline:
as §1

Test [13] is described as follows: Primary qHTS for inhibitors of nuclear receptor binding SET domain protein 2 (NSD2) in an RCH-ACV wild type WT cells (2C) (AID 1645877). For activity change, negative = cell killing: % is set by controls: 0 for no effect and ±100 for the full control effect. Note: nearly all actives have a fitted effect of over 70% in size. Note: potency is the fitted concentration of half-maximal effect.
Test [14] in a line: Primary qHTS for inhibitors of nuclear receptor binding SET domain protein 2 (NSD2) in an isogenic RCH-ACV NSD2 p.E1099K mutant (9B) (AID 1645876). Note: % is set by controls: 0 for no effect and ±100 for the full control effect; nearly all actives have a fitted effect of over 70% in size.
For test [15], the target named is Cytochrome P450 2C9 (Homo sapiens) (UniProt P11712). Put plainly: Cytochrome P450 family 2 subfamily C member 9 (CYP2C9) small molecule antagonists: luciferase biochemical (cell-free) qHTS assay (AID 1645842; active = well fitted curve in the direction sought with a large enough effect in the repeat runs; an effect the other way counts as inactive or inconclusive; note: potency is the fitted concentration of half-maximal effect; nearly all actives have a fitted effect of over 55% in size). In outline: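 P450-Glo CYP2C9 system: proluciferin substrate with enzyme in mix containing 0.4% BSA, 10 min at room temperature, then NADPH regeneration solution added and incubated 1 h at 37C. Detection reagent stopped reaction; luminescence read after 20 min as RLU.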
Cytochrome P450 2C9 (Homo sapiens), sequence (P11712 whole entry, looked up): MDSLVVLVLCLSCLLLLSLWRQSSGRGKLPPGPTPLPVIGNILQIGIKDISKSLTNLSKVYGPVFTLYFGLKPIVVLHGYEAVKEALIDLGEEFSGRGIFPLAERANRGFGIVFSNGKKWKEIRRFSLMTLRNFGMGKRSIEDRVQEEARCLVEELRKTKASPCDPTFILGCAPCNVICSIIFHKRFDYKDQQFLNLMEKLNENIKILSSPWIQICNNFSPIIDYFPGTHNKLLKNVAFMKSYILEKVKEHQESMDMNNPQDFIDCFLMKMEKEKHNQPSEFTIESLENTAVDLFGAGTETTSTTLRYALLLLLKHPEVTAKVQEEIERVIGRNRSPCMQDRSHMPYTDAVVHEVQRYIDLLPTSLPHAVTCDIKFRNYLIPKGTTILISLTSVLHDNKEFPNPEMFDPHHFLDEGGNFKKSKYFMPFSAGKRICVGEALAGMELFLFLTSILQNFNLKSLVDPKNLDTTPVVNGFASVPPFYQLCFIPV

Cytochrome P450 2D6 (Homo sapiens), sequence (P10635 whole entry, looked up): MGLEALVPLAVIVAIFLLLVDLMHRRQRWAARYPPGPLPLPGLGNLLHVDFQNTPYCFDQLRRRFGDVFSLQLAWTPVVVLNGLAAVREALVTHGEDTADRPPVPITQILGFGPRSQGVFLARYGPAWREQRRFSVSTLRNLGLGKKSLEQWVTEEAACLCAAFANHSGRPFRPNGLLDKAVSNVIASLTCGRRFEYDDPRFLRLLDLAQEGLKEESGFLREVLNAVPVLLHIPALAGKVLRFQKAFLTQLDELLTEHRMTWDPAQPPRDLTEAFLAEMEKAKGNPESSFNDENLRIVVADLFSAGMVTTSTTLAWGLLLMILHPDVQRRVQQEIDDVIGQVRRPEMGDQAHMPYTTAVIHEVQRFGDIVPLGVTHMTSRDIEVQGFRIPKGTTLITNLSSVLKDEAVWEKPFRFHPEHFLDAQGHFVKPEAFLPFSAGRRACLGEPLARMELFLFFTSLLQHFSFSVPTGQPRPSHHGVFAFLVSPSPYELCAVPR
Catechol O-methyltransferase (Homo sapiens), sequence (P21964 whole entry, looked up): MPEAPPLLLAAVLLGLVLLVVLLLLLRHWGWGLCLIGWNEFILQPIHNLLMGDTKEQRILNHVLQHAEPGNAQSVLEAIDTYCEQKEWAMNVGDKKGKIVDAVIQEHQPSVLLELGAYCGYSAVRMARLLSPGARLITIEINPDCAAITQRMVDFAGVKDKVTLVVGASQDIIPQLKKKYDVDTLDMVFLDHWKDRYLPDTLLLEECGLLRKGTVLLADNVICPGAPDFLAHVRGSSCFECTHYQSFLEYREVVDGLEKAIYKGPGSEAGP
Rap guanine nucleotide exchange factor 3 (Homo sapiens), sequence (O95398 whole entry, looked up): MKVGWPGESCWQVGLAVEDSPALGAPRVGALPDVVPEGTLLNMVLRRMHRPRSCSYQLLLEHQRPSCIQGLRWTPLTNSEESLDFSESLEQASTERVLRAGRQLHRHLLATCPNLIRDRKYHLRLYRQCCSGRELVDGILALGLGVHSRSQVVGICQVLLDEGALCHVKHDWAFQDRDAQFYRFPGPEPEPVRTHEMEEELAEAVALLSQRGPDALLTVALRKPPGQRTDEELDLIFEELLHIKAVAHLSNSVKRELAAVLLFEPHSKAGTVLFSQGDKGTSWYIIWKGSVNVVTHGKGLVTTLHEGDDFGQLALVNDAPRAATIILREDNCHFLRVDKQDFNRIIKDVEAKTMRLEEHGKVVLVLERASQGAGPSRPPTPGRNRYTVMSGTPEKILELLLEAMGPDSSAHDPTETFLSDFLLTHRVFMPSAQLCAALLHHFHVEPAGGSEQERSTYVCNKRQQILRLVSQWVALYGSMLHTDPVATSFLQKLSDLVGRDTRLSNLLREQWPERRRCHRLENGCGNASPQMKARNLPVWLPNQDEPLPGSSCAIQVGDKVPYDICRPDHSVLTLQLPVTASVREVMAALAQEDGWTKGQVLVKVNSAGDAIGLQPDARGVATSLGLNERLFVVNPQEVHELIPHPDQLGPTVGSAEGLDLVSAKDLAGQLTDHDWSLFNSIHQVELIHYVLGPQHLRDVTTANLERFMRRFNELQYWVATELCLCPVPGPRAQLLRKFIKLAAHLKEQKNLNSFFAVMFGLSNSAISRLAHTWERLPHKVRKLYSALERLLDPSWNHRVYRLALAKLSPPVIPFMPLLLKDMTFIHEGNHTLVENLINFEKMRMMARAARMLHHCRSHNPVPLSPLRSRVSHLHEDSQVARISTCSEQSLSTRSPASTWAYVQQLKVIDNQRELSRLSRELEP
Phenylethanolamine N-methyltransferase (Homo sapiens), sequence (P11086 whole entry, looked up): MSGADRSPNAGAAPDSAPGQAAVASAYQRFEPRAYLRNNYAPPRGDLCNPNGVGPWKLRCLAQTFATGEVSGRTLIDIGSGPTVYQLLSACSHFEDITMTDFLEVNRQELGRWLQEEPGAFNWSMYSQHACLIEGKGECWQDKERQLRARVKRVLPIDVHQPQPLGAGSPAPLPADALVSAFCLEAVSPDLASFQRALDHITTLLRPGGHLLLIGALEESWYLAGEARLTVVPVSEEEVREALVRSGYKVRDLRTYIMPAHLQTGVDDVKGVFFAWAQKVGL
Calcium and integrin-binding protein 1 (Homo sapiens), sequence (Q99828 whole entry, looked up): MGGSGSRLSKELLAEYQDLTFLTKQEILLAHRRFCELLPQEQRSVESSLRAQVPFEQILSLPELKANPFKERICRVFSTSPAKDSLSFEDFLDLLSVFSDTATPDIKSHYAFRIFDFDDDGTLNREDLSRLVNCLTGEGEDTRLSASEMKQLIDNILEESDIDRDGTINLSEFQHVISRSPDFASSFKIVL
Nicotinamide N-methyltransferase (Homo sapiens), sequence (P40261 whole entry, looked up): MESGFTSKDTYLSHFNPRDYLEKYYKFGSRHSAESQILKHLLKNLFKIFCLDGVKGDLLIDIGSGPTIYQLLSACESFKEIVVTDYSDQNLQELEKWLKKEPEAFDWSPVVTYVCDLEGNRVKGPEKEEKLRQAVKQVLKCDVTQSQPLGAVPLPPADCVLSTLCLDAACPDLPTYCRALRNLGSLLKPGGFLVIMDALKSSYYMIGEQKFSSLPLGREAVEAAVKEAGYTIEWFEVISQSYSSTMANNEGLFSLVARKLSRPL
Rap guanine nucleotide exchange factor 4 (Homo sapiens), sequence (Q8WZA2 whole entry, looked up): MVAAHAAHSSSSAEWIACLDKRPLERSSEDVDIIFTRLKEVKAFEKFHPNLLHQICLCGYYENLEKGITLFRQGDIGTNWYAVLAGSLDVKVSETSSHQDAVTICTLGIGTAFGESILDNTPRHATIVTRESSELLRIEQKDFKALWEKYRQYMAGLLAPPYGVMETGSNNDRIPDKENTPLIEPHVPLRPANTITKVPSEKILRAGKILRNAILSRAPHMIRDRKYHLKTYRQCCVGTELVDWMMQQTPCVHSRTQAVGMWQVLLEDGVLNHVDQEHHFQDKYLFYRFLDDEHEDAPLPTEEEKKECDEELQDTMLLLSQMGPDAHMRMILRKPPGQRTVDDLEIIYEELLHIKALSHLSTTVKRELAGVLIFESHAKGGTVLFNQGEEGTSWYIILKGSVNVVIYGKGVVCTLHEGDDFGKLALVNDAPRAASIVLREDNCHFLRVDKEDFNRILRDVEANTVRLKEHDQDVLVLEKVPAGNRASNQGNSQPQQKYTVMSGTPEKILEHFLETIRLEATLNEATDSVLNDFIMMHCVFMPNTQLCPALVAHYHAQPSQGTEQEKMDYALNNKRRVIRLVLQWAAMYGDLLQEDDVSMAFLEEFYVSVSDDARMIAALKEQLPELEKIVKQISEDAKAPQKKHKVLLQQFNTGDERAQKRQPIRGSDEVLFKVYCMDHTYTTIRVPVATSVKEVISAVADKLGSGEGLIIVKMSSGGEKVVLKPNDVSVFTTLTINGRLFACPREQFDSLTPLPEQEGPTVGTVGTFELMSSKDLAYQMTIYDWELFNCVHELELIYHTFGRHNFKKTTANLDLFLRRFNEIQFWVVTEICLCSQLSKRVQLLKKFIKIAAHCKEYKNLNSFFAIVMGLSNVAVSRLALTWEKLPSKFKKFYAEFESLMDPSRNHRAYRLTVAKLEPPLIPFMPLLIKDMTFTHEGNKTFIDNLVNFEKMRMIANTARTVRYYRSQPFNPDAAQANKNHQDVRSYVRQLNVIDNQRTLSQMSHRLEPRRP

As for `CC1CCCCCCCc2cc(O)cc(O)c2C(=O)O1` (stereo not drawn), the Potency entry in test [1] was “inactive”. The activity in test [2] is -69.9%; in test [4], -60.9%; in test [5] it was -64.4%. In test [3], the Potency was 30.4 µM (active).

Consider `CCOc1ccc(-c2cc(NC(=O)c3c(F)cccc3F)c(C(=O)O)s2)cc1`, for which the Potency in [6] was 7.56 µM (active); in test [7] it was 9.53 µM (active). Further, the outcome in test [8], in test [9], in test [10], in test [11] and in [12] was “inactive” each time. The activity in [2] was -2.79%; in test [4] it was -5.18%; in test [5], -2.03%. For the same compound, in [3], the activity change, negative = inhibition turned out to be 0.993%.

For the compound `C=C(C(=O)OC)[C@]12O[C@@](C)(CC[C@@]3(O)/C(=C\C)C(=O)O[C@]3(C)C[C@@H]1OC(=O)C(CO)CN1CCCC1C(=O)O)CC2=O` (stereo partly drawn), the Potency result in test [1] is “inactive”. The Potency in [13] was 6.82 µM (active).

Consider `C/C=C1/CC2C(=O)Nc3cc(O)c(OC)cc3C(=O)N2C1` (stereo not drawn), for which the Potency entry in test [1] is “inactive”. Also, in test [13], the Potency was 10.1 µM (active).

Turning to `COc1ccnc2[nH]cc(C(=O)C(=O)N3CCN(C(=O)c4ccccc4)CC3C)c12` (stereo not drawn), the Potency in [6] is 3.01 µM (active). Further, the Potency result in [14] and in test [13] was “inactive” throughout.

Consider `CO[C@H]1c2cc(C(C)C)c(O)c(O)c2[C@@]23CCCC(C)(C)C2[C@@H]1OC3=O` (stereo partly drawn), for which the Potency entry in test [14] was “inactive”.

Regarding `Cc1ccc2[nH]c(=O)c(C3=NN(C(=O)CCC(=O)O)C(c4ccc(Br)cc4)C3)c(-c3ccccc3)c2c1` (stereo not drawn), the Potency entry in [6], in test [14] and in test [13] was “inactive” each time. The Potency in [15] was 26.8 µM (active).

Consider `CCCc1[nH]nc2c1C(c1cc(Cl)cc(Cl)c1O)C(C#N)=C(N)O2` (stereo not drawn), for which the values for the Potency in [6] and in [15] were 2.13 µM (active) and 12 µM (active), respectively.

As to `Cc1ccccc1NC(=O)Nc1ccc(CN2C(=O)N([C@@H](CC(C)C)C(=O)N[C@@H](CC(=O)O)c3ccccc3)C(=O)C2(C)C)cc1`, the Potency entry in test [6], in test [14] and in [13] was “inactive” throughout.

In the case of `Cc1cc(-c2nncc3c(C(C)(C)C)c(OCc4ncnn4C)nn23)no1`, the Potency entry in test [6], in [14] and in [13] was “inactive” throughout. In [15], the Potency is 3.01 µM (active).

`CC1(CO)CC(O)C2(C)CCC3(C)C(=CCC4C5(C=O)CCC(OC6OC(C(=O)O)C(O)C(O)C6OC6OC(C(=O)O)C(O)C(O)C6O)C(C)(C)C5CCC43C)C2C1` (stereo not drawn): the Potency entry in [1] was “inactive”. Also, the activity change, negative = viability loss in [14] is -5.71% [at 9.23 µM] (inactive). The activity change, negative = cell killing in test [13] is -0.213% [at 9.23 µM] (inactive). For the same compound, the activity in [2] is -73.8%; in [4], -0.108%; in test [5], 1.8%. The activity change, negative = inhibition in test [3] was found to be 0.442% [at 19.1 µM].

For `N#CN1CCC[C@@H](n2nc(-c3ccc(Oc4ccc(F)cc4F)cc3)c(C(N)=O)c2N)C1`, in test [1], the Potency result is “inactive”. For the same compound, the Potency in [13] is 16.6 µM (active).

Turning to `Cc1ccc(COC(=O)N2CC[C@@H](CNc3ncccn3)[C@@H](F)C2)cc1`, the Potency was 16.9 µM (active) in test [6] and 13.5 µM (active) in test [15].

Consider `Cc1nnc(-c2sc(NC(=O)[C@H](C(C)C)n3c(=O)[nH]c4ccccc4c3=O)nc2C)o1`, for which the Potency in [15] was 9.52 µM (active). For the same compound, the Potency result in [14] and in [13] was “inactive” in each case.

Take `Cc1c(F)cc(C(=O)NC2CC2)cc1-c1ccc(C(=O)NCC(C)(C)C)cn1`: the Potency entry in [6] was “inactive”.

As for `C=C1CC/C=C(/CO)C(=O)C[C@@H]2[C@@H]1C[C@@]2(C)COC(C)=O`, the Potency result in test [1] and in test [14] was “inactive” in each case. Moreover, the activity in [2] is -65.6%; in test [4], 0.048%; in test [5], 1.6%. Also, the activity change, negative = inhibition in test [3] is 0%.
